Sampled rows, rich in hits. Any-hit rate of the full collection: about 19%.
TDP1 cell noCPT: qHTS for Inhibitors of human tyrosyl-DNA phosphodiesterase 1 (TDP1): qHTS in cells in absence of CPT; DT40 Tdp1-/- hTDP1 cells, no CPT, ATP luminescence, 48 h; Potency, µM (doses to about 46.2 µM), without a hit: at the top dose activity change, negative = growth inhibition, hits mostly inhibitors; hit rate 15% among 420,000; AID 686978, 2013; also: potency is read from the fitted curve at half-maximal effect; % is scaled to controls: 0 for no effect and ±100 for the full control effect; nearly all actives have a fitted effect of over 55% in size
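Cells were dispensed at 400 per well, compounds added by pin tool, plates incubated ≥48 hr at 37 °C, then CellTiter-Glo added for 30 min at room temperature before luminescence reading. Line: DT40 Tdp1-/- complemented with hTDP1; camptothecin omitted.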
MCF10A rereplic: induces DNA re-replication in MCF 10a normal breast cells; MCF 10A DNA re-replication, Hoechst nuclear intensity, 48 h; Potency, µM (highest dose often 46.1 µM), without a hit: top-dose activity, positive = re-replication, most hits filed as activators; hit rate 2.9% among 350,000; also: potency is read from the fitted curve at half-maximal effect; % of control where 0% means no effect; nearly all actives have a fitted effect of over 50% in size
IL1B secr inh: blocks inflammasome-driven IL-1 beta release. THP-1 LPS/ATP IL-1B secretion, AlphaLISA, 16 h; stronger effect = lower value. activity change, % at 57.5 µM. hit rate 4.7% among 360,000. AID 743279; in the data active = activity change below about -50%; inconclusive = mostly about -30% to -49%; also: % is scaled to controls: 0 for no effect and ±100 for the full control effect
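THP-1 cells pretreated 1 hr with compounds (up to 57.5 uM final), then stimulated with LPS (250 ng/mL final) plus ATP (1.25 mM final); secreted IL-1B measured by AlphaLISA after 16 hr, decreased signal indicating inhibition.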
BCR signal inh: inhibitors of chronic active B-cell receptor signaling; AID 493014; Potency, µM (highest dose often 46.1 µM), for the others: top-dose activity change, negative = inhibition, actives largely listed as inhibitors; ABC-DLBCL IkBa-CBG/CBR reporter, luminescence ratio, 4 h; hit rate 0.05% among 340,000; active = well fitted inhibition curve with a large enough effect in the signal ratio, with a control signal flat, not every such curve was filed as active; inconclusive = small, poorly fitted or top-dose-only effect, or effect the other way, or a change in a side signal; the % refers to the signal ratio;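 also: potency is read from the fitted curve at half-maximal effect; plate controls were basal doxycycline-induced cells for no effect and cells given 10 µM MG132 for full effect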
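Compounds up to 46 uM were incubated four hours with TMD8 cells whose green CBG68 luciferase is fused to IkappaBalpha; red CBR luminescence normalised the signal, and concentration-effect curves were fitted to fusion, red and ratio data.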
SW480 rerep: induces DNA re-replication in SW480 colon adenocarcinoma cells; SW480 DNA re-replication, Hoechst DNA content imaging, 48 h; Potency, µM (highest dose often 46.1 µM), for the others: at the highest dose re-replication activation, hits mostly activators; hit rate 1.8% among 340,000; AID 624297; also: potency is read from the fitted curve at half-maximal effect; % of control where 0% means no effect; nearly all actives have a fitted effect of over 55% in size
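Per well, 250 cells were exposed to pinned compound for 48 hr. Nuclear DNA was visualised with Hoechst (40 min, 37 C) and total object intensity recorded by fluorescence scanning.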
TDP1 cell CPT: DT40-hTDP1 cell growth loss with CPT; chicken DT40 Tdp1-/-;hTDP1 cells + 20 nM CPT, ATP luminescence, 48 h; Potency, µM (series often up to 46.2 µM), without a hit: at the top dose activity change, negative = growth inhibition, most hits filed as inhibitors; hit rate 12% among 420,000; also: potency is read from the fitted curve at half-maximal effect; % is scaled to controls: 0 for no effect and ±100 for the full control effect; nearly all actives have a fitted effect of over 55% in size
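Chicken DT40 Tdp1-/- cells stably complemented with human TDP1 were seeded at 400 cells/well in medium containing 20 nM camptothecin, exposed to pin-transferred compounds, and grown at 37 °C for at least 48 hr. Viability was read as ATP luminescence.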
* marks the source's active call; other numbers are inactive results; ? = inconclusive; / = no result shown; [ ] = dose if it differs, or a comment. Unless noted, calls follow the shape of the dose curve; as a rule, active = well fitted curve in the direction sought with a large enough effect; inconclusive = small, poorly fitted or top-dose-only effect, or another doubt; inactive = no such curve, though single readings can be large; an effect the other way counts as inactive or inconclusive.

SMILES | TDP1 cell noCPT | MCF10A rereplic | IL1B secr inh | BCR signal inh | SW480 rerep | TDP1 cell CPT
O=C(Nc1ccccc1N1CCCCC1)c1cc(S(=O)(=O)N2CCOCC2)ccc1F | ? | 12µM* | -23 | 6% | 16% | ?
O=c1c(-c2cccc(Cl)c2)nc2cncnc2n1Cc1ccccc1Cl | 11% | / | / | / | / | 22%
CCOC(=O)C1=C(CS(=O)(=O)c2ccc(F)c(C)c2)NC(=O)NC1c1ccccc1OC (centres undefined) | ? | / | / | / | / | 29µM*
Cc1cccc(NC(=O)c2nc[nH]c2C(=O)Nc2ccccc2[N+](=O)[O-])c1 | 2.9µM* | 0% | -2 | 3% | -1% | 6.5µM*
Cc1cccc(C(=O)c2cnc3ccccc3c2-c2ccccc2)c1 | 26µM* | 23µM* | -19 | ? | 7% | 15µM*
COc1cccc(-c2cnc(C(O)c3cc(C)c(OC)c(C)c3)[nH]2)c1 (centres undefined) | ? | / | 27 | / | / | -16%
Cc1ccc(C(=O)Nc2ncccc2O)cc1S(=O)(=O)N1CCCCC1 | 1% | 1% | 1 | 8% | 0% | 1%
CCC1(C2CCN(C(=O)c3ccccc3Cl)CC2)NC(=O)N(CCc2scnc2C)C1=O (centres undefined) | -9% | / | / | / | / | 19%
COc1cccc(Nc2nc(NCCO)c3ccccc3n2)c1 | 21µM* | ? | / | ? | ? | 4.6µM*
CC(N=Cc1cc([N+](=O)[O-])ccc1O)c1ccccc1 (centres undefined) | 9% | -5% | 8 | -10% | 0% | 3%
CC(=O)c1ccc(-c2ccc(C(=O)NCC(c3ccc(F)cc3)N3CCOCC3)o2)cc1 (centres undefined) | ? | 10% | -4 | -16% | ? | 4%
Cc1nn(C)c(NC(=O)c2ccccc2Cl)c1Cl | 4% | -6% | -14 | 6% | -11% | -2%
Cc1ccc(NC(=O)NCc2nc3ccccc3n2C)cc1 | 23µM* | ? | 19 | 9% | 21µM* | ?
c1ccc(-c2cc(-c3ccccc3)n3ncnc3n2)cc1 | 29µM* | 3% | -11 | ? | 1% | ?
Cc1ccc(C(=O)CCC(=O)Nc2ccc(Cl)c(S(=O)(=O)Nc3cccc(Cl)c3)c2)cc1 | 3% | 5% | 7 | -15% | -5% | -2%
COc1cc(CNn2cn[nH]c2=S)cc(Cl)c1OCc1ccccc1 | -11% | 19% | 17 | 8% | -1% | 1%
O=[N+]([O-])c1ccc(C(O)C(CO)NC(=S)Nc2ccccc2)cc1 (centres undefined) | ? | -1% | -6 | 5% | -2% | 16µM*
Cc1ccc(-c2csc(=Nc3cccnc3)n2CCCn2ccnc2)cc1C | 12µM* | ? | ? | -9% | -1% | 16µM*
O=C(Cn1c2ccccc2c(=O)c2ccccc21)Nc1cccc(F)c1 | ? | 12µM* | 13 | -1% | 18µM* | 16µM*
Cc1ccc(N2CC(NC(=O)C3CC3)CC2=O)cc1C (centres undefined) | -8% | / | / | -21% | / | 23%
O=C(Cn1c2ccccc2c(=O)c2ccccc21)N/N=C/c1ccc(N2CCCC2)c([N+](=O)[O-])c1 | ? | ? | 8 | -5% | 0% | 18µM*
COc1cc(C2C(C#N)=C(N)Oc3cc(N)ccc32)cc(OC)c1OC (centres undefined) | 0.65µM* | 1.2µM* | 14 | ? | 1.2µM* | 0.92µM*
O=C(NC1C2CC3CC(C2)CC1C3)c1ccc(Br)o1 (centres undefined) | -24% | -1% | 15 | -1% | 26% | 5%
CCn1nc(C)c(/C=N/NC(=O)Cn2nccc2C)c1C | -1% | 8% | 22 | 1% | -3% | -16%
COc1cc(CNC[C@H]2O[C@@H](n3ccc(N)nc3=O)[C@H](O)[C@@H]2O)ccc1OCc1cccc(Cl)c1 | -3% | / | -19 | / | / | -1%
SMILES | TDP1 cell noCPT | MCF10A rereplic | IL1B secr inh | BCR signal inh | SW480 rerep | TDP1 cell CPT
O=c1[nH]ncc2c3ccccc3n(Cc3cccc(Cl)c3)c12 | -24% | ? | 52 | -4% | 0% | 0%
O=C(NCc1ccccc1)c1ccc2c(=O)n3c(nc2c1)CCCCC3 | ? | 26% | -8 | 5% | 9% | -6%
CCN(CC)c1ccc(C=C(c2nnnn2-c2ccccc2)c2nnnn2-c2ccccc2)cc1 | 10µM* | 7% | -7 | 12% | 4% | ?
Nc1[nH]c(C(=O)c2ccccc2)c(-c2cccc3ccccc23)c1C(=O)NCc1ccccc1 | 23µM* | / | 96 | / | / | ?
Cc1cccc(C)c1NC(=O)c1oc2c(c1C)-c1nn(Cc3ccccc3)cc1CC2 | 15µM* | / | / | / | / | 18µM*
COC(=O)NCC(c1ccc2c(c1)OCO2)N1CCN(c2ccc(OC)cc2)CC1 (centres undefined) | ? | ? | 8 | ? | 5% | ?
COc1cc(C(=O)NC2CCCc3ccccc32)cc(OC)c1C (centres undefined) | ? | 1% | 44 | 0% | 0% | ?
CC1CCCN(c2cc3c(cc2F)c(=O)c(S(=O)(=O)c2cccc(Cl)c2)cn3C)C1 (centres undefined) | 23µM* | / | / | / | / | ?
CN1CCN(C(=O)CN(C)S(=O)(=O)c2cc(Cl)ccc2Cl)CC1 | -7% | -3% | -2 | -5% | 15% | -5%
O=C(CSC(=S)N1CCCC1)Nc1ncc(Cl)cc1Cl | -23% | 1% | 2 | ? | 14% | -8%
CC(C)(CNCc1ccccc1)NS(=O)(=O)c1ccc(Cl)cc1 | ? | 1% | -5 | -4% | 0% | ?
COc1ccc(N2CCN(C(=O)c3cc(S(=O)(=O)N4CCC(C)CC4)cn3C)CC2)cc1 | 21µM* | / | / | / | / | 23µM*
CCOC(=O)Cc1cn2c(=O)cc(CSCC(=O)Nc3ccc(C)c(C)c3)nc2s1 | ? | -3% | 2 | -2% | 16% | 18µM*
Cc1cc(C)nc(NCc2ccc(Cl)cc2)n1 | -19% | -12% | -7 | ? | -10%[9.22 µM] | -1%
CCn1cc(S(=O)(=O)c2ccc(OC)cc2)c(=O)c2cc(F)c(N3CCC(C)CC3)cc21 | 26µM* | / | / | / | / | ?
CCOc1ccc(Oc2ccc(NS(=O)(=O)c3cc(C(=O)O)ccc3Cl)cc2)cc1 | 20% | -2% | 45 | 0% | -2% | -7%
Cc1cc(N2CCCCC2)nc2ccc(NC(=O)/C=C/c3ccccc3Cl)cc12 | 10µM* | / | / | / | / | 13µM*
COc1ccc(N2CCN(c3cncc(C)n3)CC2)cc1 | -13% | / | -20 | / | / | -19%

Bioassay records deposited in PubChem BioAssay by National Center for Advancing Translational Sciences (NCATS).
